# Assay results reported in PubChem BioAssay (Tox21).
# “And” between values parts separate entries of the source, which are not always exact repeats. Equal values may be shown once. More than one record can exist for a structure, and the calls need not agree. The source made the active and inactive calls. Entries that show only a call come without a potency. Unless noted, calls come from the whole dose curve; as a rule, active = well fitted curve in the direction sought with a large enough effect in the repeat runs; inconclusive = weak or mixed curves; inactive = no such curve, though single readings can be large; an effect the other way counts as inactive or inconclusive.
# What was measured:
# [1] = qHTS assay to identify small molecule antagonists of the thyroid receptor (TR) signaling pathway - cell viability counter screen (AID 743064); note: nearly all actives have a fitted effect of over 50% in size; note: potency is the fitted concentration of half-maximal effect
# How it was run: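 Counter screen for cytotoxicity: compound plus T3 (1 nM final) on GH3.TRE-Luc cells, 23.5 h at 37 °C, then fluorescence viability readout with CellTiter-Fluor.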
# [2] = qHTS assay to identify small molecule antagonists of the thyroid receptor (TR) signaling pathway (AID 743065); note: nearly all actives have a fitted effect of over 55% in size; note: potency is the fitted concentration of half-maximal effect
# How it was run: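 Antagonism measured as loss of luciferase signal in GH3 cells stably carrying a TRE-luciferase reporter, co-treated with compound and T3 (1 nM final) for 23.5 h at 37 C. Viability was read in the same well by CellTiter-Fluor.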
# [3] = tested on: thyroid hormone receptor (rat, GH3 cells); experiment: qHTS assay to identify small molecule agonists of the thyroid receptor (TR) signaling pathway (AID 743066; calls by dose curve)
# [4] = target: Estrogen receptor (Homo sapiens) (UniProt P03372); experiment: qHTS assay to identify small molecule antagonists of the estrogen receptor alpha (ER-alpha) signaling pathway (AID 743069; active = well fitted curve in the direction sought with a large enough effect in the signal ratio in the repeat runs, not every such curve was filed as active; inconclusive = weak or mixed curves, or effect the other way; inactive = no such curve, though single readings can be large or run the other way; the % refers to the signal ratio)
# Chain of Estrogen receptor (Homo sapiens) (P03372 whole entry, looked up): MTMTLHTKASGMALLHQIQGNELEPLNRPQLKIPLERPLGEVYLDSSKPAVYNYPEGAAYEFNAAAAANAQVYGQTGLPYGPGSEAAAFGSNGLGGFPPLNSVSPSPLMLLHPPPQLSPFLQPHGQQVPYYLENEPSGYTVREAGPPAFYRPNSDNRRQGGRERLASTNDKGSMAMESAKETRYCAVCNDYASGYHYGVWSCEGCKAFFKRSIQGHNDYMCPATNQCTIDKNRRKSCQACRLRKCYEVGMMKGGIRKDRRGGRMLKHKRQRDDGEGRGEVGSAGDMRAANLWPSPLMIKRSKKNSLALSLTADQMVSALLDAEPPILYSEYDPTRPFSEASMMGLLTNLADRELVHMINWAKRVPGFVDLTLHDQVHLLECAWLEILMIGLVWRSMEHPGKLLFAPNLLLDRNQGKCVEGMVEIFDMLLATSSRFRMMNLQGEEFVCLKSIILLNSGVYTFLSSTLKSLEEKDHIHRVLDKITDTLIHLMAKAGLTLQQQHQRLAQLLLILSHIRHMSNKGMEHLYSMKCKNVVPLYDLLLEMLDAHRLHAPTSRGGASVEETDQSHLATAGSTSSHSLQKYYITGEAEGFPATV
# How it was run: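 Fluorescence intensity from a beta-lactamase FRET substrate served as the read-out. Cells: HEK293 with stably integrated ER-alpha-UAS-bla reporter. Agonist 17beta-estradiol was co-added with compounds; incubation 18 hr at 37C, substrate 2 hr at room temperature.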
# [5] = qHTS assay to identify small molecule antagonists of the estrogen receptor alpha (ER-alpha) signaling pathway - cell viability counter screen (AID 743074; calls by dose curve; note: nearly all actives have a fitted effect of over 45% in size)
# [6] = target: Estrogen receptor (Homo sapiens) (UniProt P03372); experiment: qHTS assay to identify small molecule agonists of the estrogen receptor alpha (ER-alpha) signaling pathway (AID 743075; calls by dose curve; note: potency is the fitted concentration of half-maximal effect)
# [7] = target: Estrogen receptor (Homo sapiens) (UniProt P03372); experiment: qHTS assay to identify small molecule agonists of the estrogen receptor alpha (ER-alpha) signaling pathway using the BG1 cell line (AID 743079); note: nearly all actives have a fitted effect of over 20% in size; note: potency is the fitted concentration of half-maximal effect
# Aromatase (Homo sapiens) = Aromatase (Homo sapiens) (UniProt P11511); experiment: qHTS assay to identify aromatase inhibitors (AID 743083); note: nearly all actives have a fitted effect of over 55% in size; note: potency is the fitted concentration of half-maximal effect
# Chain of Aromatase (Homo sapiens) (P11511 whole entry, looked up): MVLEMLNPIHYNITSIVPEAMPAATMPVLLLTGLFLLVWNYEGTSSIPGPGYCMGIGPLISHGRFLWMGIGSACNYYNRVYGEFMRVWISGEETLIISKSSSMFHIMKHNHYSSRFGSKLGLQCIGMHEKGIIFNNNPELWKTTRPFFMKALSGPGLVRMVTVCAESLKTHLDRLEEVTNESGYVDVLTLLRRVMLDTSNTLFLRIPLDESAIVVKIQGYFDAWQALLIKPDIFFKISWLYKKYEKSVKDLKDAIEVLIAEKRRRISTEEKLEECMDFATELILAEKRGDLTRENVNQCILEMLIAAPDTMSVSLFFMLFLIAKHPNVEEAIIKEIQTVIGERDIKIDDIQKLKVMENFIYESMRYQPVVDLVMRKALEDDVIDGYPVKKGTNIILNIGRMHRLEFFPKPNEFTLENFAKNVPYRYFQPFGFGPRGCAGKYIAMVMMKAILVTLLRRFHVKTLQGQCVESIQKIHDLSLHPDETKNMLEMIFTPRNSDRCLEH
# [8] = qHTS assay to identify aromatase inhibitors - cell viability counter screen (AID 743084);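 note: cells stimulated with testosterone during compound exposure; nearly all actives have a fitted effect of over 55% in size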; note: potency is the fitted concentration of half-maximal effect
# [9] = target: Aryl hydrocarbon receptor (Homo sapiens) (UniProt P35869); experiment: qHTS assay to identify small molecule that activate the aryl hydrocarbon receptor (AhR) signaling pathway (AID 743085); note: nearly all actives have a fitted effect of over 15% in size; note: potency is the fitted concentration of half-maximal effect;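 for activation: HG2L7.5c1 human HepG2 liver cells with stably integrated DRE-driven firefly reporter; series mostly up to about 70 µM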
# Chain of Aryl hydrocarbon receptor (Homo sapiens) (P35869 whole entry, looked up): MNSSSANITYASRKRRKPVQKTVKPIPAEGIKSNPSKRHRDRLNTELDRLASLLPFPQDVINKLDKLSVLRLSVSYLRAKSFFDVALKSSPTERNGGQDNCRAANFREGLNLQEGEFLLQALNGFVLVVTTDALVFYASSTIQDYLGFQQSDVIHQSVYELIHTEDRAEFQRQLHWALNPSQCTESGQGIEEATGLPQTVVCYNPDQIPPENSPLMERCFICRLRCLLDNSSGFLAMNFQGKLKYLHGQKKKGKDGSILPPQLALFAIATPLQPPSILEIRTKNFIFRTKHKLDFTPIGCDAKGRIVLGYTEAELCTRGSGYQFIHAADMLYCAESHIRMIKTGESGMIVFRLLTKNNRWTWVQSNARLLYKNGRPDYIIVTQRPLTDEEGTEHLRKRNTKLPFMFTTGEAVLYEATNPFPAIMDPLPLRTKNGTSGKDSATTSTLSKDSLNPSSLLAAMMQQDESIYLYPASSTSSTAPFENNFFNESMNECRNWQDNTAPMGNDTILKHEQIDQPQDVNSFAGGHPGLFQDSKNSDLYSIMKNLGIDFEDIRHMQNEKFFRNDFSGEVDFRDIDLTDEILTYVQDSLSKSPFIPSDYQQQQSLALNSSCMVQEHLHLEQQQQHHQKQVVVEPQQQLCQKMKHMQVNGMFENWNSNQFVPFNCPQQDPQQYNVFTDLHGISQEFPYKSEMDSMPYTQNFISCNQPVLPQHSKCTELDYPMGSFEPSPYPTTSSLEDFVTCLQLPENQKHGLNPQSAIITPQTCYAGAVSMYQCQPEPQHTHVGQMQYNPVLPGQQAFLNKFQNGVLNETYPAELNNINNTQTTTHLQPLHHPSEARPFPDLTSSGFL
# How it was run: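 Measured in HG2L7.5c1 cells: CellTiter-Fluor signal (30 min incubation, 37C) for viability, then luciferase luminescence (30 min, room temperature). Compound contact time was 24 h at 37C, following a 5 h pre-incubation.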
# [10] = qHTS assay to identify small molecule that activate the aryl hydrocarbon receptor (AhR) signaling pathway - cell viability counter screen (AID 743086); note: nearly all actives have a fitted effect of over 45% in size; note: potency is the fitted concentration of half-maximal effect
# How it was run: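 Cytotoxicity counter screen: CellTiter-Fluor signal (30 min, 37 C) in 4000 HepG2 cells/well carrying the DRE-luciferase reporter, following 24 h compound exposure at 37 C.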
# [11] = target: Peroxisome proliferator-activated receptor gamma (Homo sapiens) (UniProt P37231); experiment: qHTS assay to identify small molecule agonists of the peroxisome proliferator-activated receptor gamma (PPARg) signaling pathway (AID 743094; active = well fitted activation curve with a large enough effect in the signal ratio in the repeat runs, not every such curve was filed as active; inconclusive = weak or mixed curves, or effect the other way; inactive = no such curve, though single readings can be large or run the other way; the % refers to the signal ratio)
# Chain of Peroxisome proliferator-activated receptor gamma (Homo sapiens) (P37231 whole entry, looked up): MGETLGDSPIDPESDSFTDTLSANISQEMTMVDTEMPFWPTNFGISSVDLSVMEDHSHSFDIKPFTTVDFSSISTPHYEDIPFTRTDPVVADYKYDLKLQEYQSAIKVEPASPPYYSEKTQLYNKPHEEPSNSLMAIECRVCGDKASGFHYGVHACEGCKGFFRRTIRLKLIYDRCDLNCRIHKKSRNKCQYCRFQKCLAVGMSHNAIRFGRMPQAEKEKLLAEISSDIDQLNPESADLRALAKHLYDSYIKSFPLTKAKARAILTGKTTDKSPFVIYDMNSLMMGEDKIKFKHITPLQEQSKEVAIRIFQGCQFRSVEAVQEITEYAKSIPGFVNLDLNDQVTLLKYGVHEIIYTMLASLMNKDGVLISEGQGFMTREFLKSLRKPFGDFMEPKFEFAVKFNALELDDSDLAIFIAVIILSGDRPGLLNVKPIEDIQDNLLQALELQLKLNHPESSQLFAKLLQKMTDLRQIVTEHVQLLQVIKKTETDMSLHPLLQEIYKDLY
# How it was run: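 Reporter activation was scored by fluorescence of cleaved LiveBLAzer B/G substrate (1 h, room temperature) in PPARg-bla HEK293H cells previously treated 17 h at 37C with DMSO-dissolved compounds.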
# [12] = qHTS assay to identify small molecule antagonists of the peroxisome proliferator-activated receptor gamma (PPARg) signaling pathway - cell viability counter screen (AID 743194); conditions: Potency: co-treated with 50 nM rosiglitazone; note: nearly all actives have a fitted effect of over 55% in size; note: potency is the fitted concentration of half-maximal effect
# How it was run: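 Viability was measured as CellTiter-Glo luminescence in GeneBLAzer PPARg UAS-bla HEK293H cells. These cells had been exposed 17 h at 37 C to compounds together with rosiglitazone at 50 nM final, with the beta-lactamase readout taken in the same wells.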
# [13] = qHTS assay for small molecule agonists of the antioxidant response element (ARE) signaling pathway (AID 743202; active = well fitted activation curve with a large enough effect in the signal ratio in the repeat runs, not every such curve was filed as active; inconclusive = weak or mixed curves, or effect the other way; inactive = no such curve, though single readings can be large or run the other way; the % refers to the signal ratio; note: potency is the fitted concentration of half-maximal effect)
# How it was run: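 Beta-lactamase reporter activity, read as fluorescence intensity, reflects ARE/Nrf2 pathway induction in HepG2 cells after 16 h compound exposure at 37 C; substrate loading was 2 h at room temperature.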
# [14] = qHTS assay for small molecule agonists of the antioxidant response element (ARE) signaling pathway - cell viability counter screen (AID 743203; calls by dose curve; note: nearly all actives have a fitted effect of over 55% in size; note: potency is the fitted concentration of half-maximal effect)
# How it was run: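 Viability counter screen: stably transfected ARE-bla HepG2 line, 16 hrs compound exposure at 37C/5% CO2, ATP-based CellTiter-Glo luminescence measured in the reporter wells.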
# [15] = qHTS assay for small molecule activators of the heat shock response signaling pathway - cell viability counter screen (AID 743209); note: nearly all actives have a fitted effect of over 50% in size; note: potency is the fitted concentration of half-maximal effect
# How it was run: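 Viability of HSE-bla HeLa cells is measured with CellTiter-Glo in the wells already used for the reporter read. Compound exposure lasts 5 h at 37 C, and luminescence is read after 30 min at room temperature.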
# [16] = qHTS assay to identify small molecule antagonists of the estrogen receptor alpha (ER-alpha) signaling pathway using the BG1 cell line (AID 743080; calls by dose curve; note: nearly all actives have a fitted effect of over 25% in size; note: potency is the fitted concentration of half-maximal effect)
# How it was run: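 Antagonist mode: compounds in DMSO were pinned onto BG1-Luc-4E2 cells alongside 17beta-estradiol agonist, incubated 21.5 h, and ERE-driven luciferase measured with ONE-Glo. Cytotoxicity was multiplexed using CellTiter-Fluor fluorescence.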
# [17] = qHTS assay to identify small molecule antagonists of the estrogen receptor alpha (ER-alpha) signaling pathway using the BG1 cell line - cell viability counter screen (AID 743081);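 note: compound given together with 17beta-estradiol as the ER stimulus; series mostly up to about 70 µM; nearly all actives have a fitted effect of over 45% in size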
# [18] = target: Peroxisome proliferator-activated receptor gamma (Homo sapiens) (UniProt P37231); experiment: qHTS assay to identify small molecule antagonists of the peroxisome proliferator-activated receptor gamma (PPARg) signaling pathway (AID 743191; calls by dose curve; note: series mostly up to about 63 µM; nearly all actives have a fitted effect of over 30% in size)
# How it was run: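 Beta-lactamase reporter under UAS control in HEK293H PPARg-bla cells; compound treatment 17 h at 37C. Read-out: fluorescence intensity after 1 h room-temperature incubation with LiveBLAzer B/G FRET substrate.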
# [19] = qHTS assay for small molecule activators of the heat shock response signaling pathway (AID 743210; active = well fitted activation curve with a large enough effect in the signal ratio in the repeat runs, with a control signal flat, not every such curve was filed as active; inconclusive = weak or mixed curves; the % refers to the signal ratio;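 note: HeLa cells with beta-lactamase reporter driven by heat shock elements; series mostly up to about 63 µM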)
# How it was run: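 Fluorescence from a cleaved B/G FRET substrate (2.5 h, room temp) reports HSE-driven beta-lactamase in HeLa cells treated 5 h at 37 C with DMSO-dissolved compounds.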
SMILES,Potency [1],Potency [2],Potency [3],Potency [4],Potency [5],Potency [6],Potency [7],Potency (Aromatase (Homo sapiens)),Potency [8],Potency [9],Potency [10],Potency [11],Potency [12],Potency [13],Potency [14],Potency [15],Potency [16],Potency [17],Potency [18],Potency [19]
CCC(C)(C)c1ccc(O)c(C(C)(C)CC)c1,12.1 µM (active) and 13.7 µM (active),12.1 µM (active) and 12.2 µM (active),inactive,inactive,inactive,inactive,inactive,60.4 µM (active) and 30.6 µM (active),42.8 µM (active) and 27.3 µM (active),inactive,inactive,inactive,24.3 µM (active) and 21.9 µM (active),inactive,61.1 µM (active),17.2 µM (active) and 17.4 µM (active),–,–,–,–
CCOP(=S)(OCC)Oc1ccc(S(C)=O)cc1 (centres undefined),inactive,inactive,inactive,–,inactive,inactive,inactive,inactive,inactive,10.9 µM (active),inactive,inactive,inactive,inactive,inactive,inactive,inactive,inactive,inactive,inactive
CCN(C(C)=O)c1cccc(-c2ccnc3c(C#N)cnn23)c1,inactive,inactive,inactive,–,inactive,inactive,inactive,inactive,inactive,inactive,inactive,inactive,inactive,inactive,inactive,inactive,inactive,inactive,inactive,inactive
O=C(CCl)CCl,25.2 µM (active) and 15.4 µM (active),25.2 µM (active) and 8.63 µM (active),inactive,–,inactive,50.7 µM [activator] (active) and 1.1 µM [inconclusive] (active),inactive,44.9 µM (active) and 8.63 µM (active),15.4 µM (active),inactive,inactive,–,21.9 µM (active),14.2 µM (active),19.3 µM (active),inactive and 12.3 µM (active),–,inactive,–,inactive
CC(C)c1ccc(NC(=O)N(C)C)cc1,inactive,inactive,inactive,inactive,inactive,inactive,–,inactive,inactive,68.5 µM (active),inactive,inactive,inactive,inactive,inactive,inactive,–,inactive,inactive,inactive
CN1CC[C@]23c4c5ccc(O)c4O[C@H]2[C@@H](O)CC[C@H]3[C@H]1C5,inactive,inactive,inactive,–,inactive,inactive,inactive,inactive,inactive,inactive,inactive,inactive,inactive,inactive,inactive,inactive,–,inactive,–,–
O=C=NC1CCCCC1,inactive,inactive,inactive,–,inactive,inactive,12.2 µM (active),inactive,inactive,54.6 µM (active),inactive,inactive,–,inactive,inactive,inactive,–,inactive,–,inactive
C#C[C@]1(O)CC[C@H]2[C@@H]3CCC4=CC(=O)CCC4=C3C=C[C@@]21CC,inactive,23.7 µM (active),inactive,–,inactive,213 nM [inconclusive] (active),0.0422 µM (active),inactive,inactive,inactive,inactive,–,inactive,–,inactive,inactive,23.7 µM (active),inactive,–,inactive
Nc1cccc2ccccc12,inactive,inactive,inactive,inactive,–,inactive,inactive,inactive,inactive,27.5 µM (active) and 27.3 µM (active),inactive,inactive,inactive,inactive,inactive,inactive,–,inactive,inactive,inactive
CCCC[N+](CCCC)(CCCC)CCCC,inactive,inactive,inactive,–,inactive,inactive,inactive,inactive,inactive,inactive,inactive,inactive,inactive,inactive,inactive,inactive,inactive,inactive,inactive,inactive
Cc1nc2ccccc2c(=O)n1-c1ccccc1Cl,30 µM (active),inactive,inactive,inactive,–,inactive,33.6 µM (active),inactive,–,inactive,47.5 µM (active),inactive,inactive,–,inactive,inactive,inactive,–,inactive,inactive
CCOP(=S)(S)OCC,inactive,inactive,inactive,–,inactive,inactive,inactive,inactive,inactive,inactive,inactive,inactive,inactive,–,inactive,inactive,inactive,inactive,inactive,inactive
Oc1cccc(Cl)c1,inactive,inactive,inactive,–,inactive,inactive,inactive,inactive,inactive,inactive,inactive,inactive,inactive,inactive,inactive,inactive,inactive,inactive,inactive,–
c1ccc2c(c1)sc1ccccc12,inactive,inactive,inactive,–,inactive,inactive,inactive,inactive,inactive,inactive,inactive,inactive,–,–,inactive,inactive,inactive,inactive,inactive,inactive
CCc1ccccc1N,inactive,inactive,inactive,–,inactive,inactive,inactive,inactive,inactive,inactive,inactive,inactive,–,–,inactive,inactive,inactive,inactive,inactive,inactive
